# Most compounds without a hit are left out; they make up all but 4% or so of the library.
# tim10-1 inh – growth inhibitors of tim10-1 mutant yeast, primary screen, luminescence, uHTS; S. cerevisiae tim10-1 ts strain growth, BacTiter-Glo, 24 h; inhibition, % at 20 µM; 2.2% of 330,000 active;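 active = inhibition of at least 40%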;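 note: mutant grown at 25 °C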
# tim23-1 inh – growth inhibitors of tim23-1 mutant yeast, primary screen, luminescence, uHTS | S. cerevisiae tim23-1 growth, BacTiter-Glo luminescence, 24 h | inhibition, % at 20 µM | 1.3% of 330,000 active | AID 463212, 2010;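 active = growth inhibition of the mutant yeast at or above 50%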;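 note: temperature-sensitive mutant grown at 25 °C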
# NALP1 inh – NALP1 inflammasome inhibitors in reconstituted yeast, colorimetric, S. cerevisiae, triplicate retest; S. cerevisiae NALP1/ASC/caspase-1 growth, X-gal OD620, 72 h; inhibition, % at 10 µM; 0.61% of 280,000 active; AID 2071, 2009; in the data active = inhibition mostly above about 24%, no sharp cut-off; inactive = mostly below about 32%
# NALP3 yeast inh – NALP3 inflammasome inhibitors in reconstituted yeast, primary screen, luminescence, uHTS; AID 2825, 2010; inhibition, % at 10 µM; Yeast reconstituted NLRP3/ASC/caspase-1, beta-gal luminescence, 24 h; 0.39% of 330,000 active;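 active = inhibition of 50% or more; inactive = inhibition below 50%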
# TIM10 inh – growth inhibitors of isogenic TIM10 control yeast, primary screen, counter-screen for tim10-1 yeast inhibitor project, luminescence, uHTS. S. cerevisiae TIM10 strain growth, BacTiter-Glo luminescence, 24 h. inhibition, % at 10 µM. 1.4% of 330,000 active;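 active = inhibition of 40% or more at the single tested concentration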;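 note: wild-type TIM10 isogenic control strain grown at permissive 25 °C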
# tim10-1 conf – growth inhibitors of tim10-1 mutant yeast, confirmation, single concentration, luminescence, S. cerevisiae | inhibition, % at 20 µM | shares compounds with tim10-1 inh | 56% of 7,400 active | S. cerevisiae tim10-1 ts strain growth, BacTiter-Glo, 24 h | AID 463213, 2010;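 active = inhibition of yeast growth at or above a set limit in either of two repeat tests at 20 µM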;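 note: tim10-1 mutant grown at permissive 25 °C to find synthetic lethal compounds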
# TIM10 conf – growth inhibitors of wild-type TIM10 yeast, confirmation, counter-screen for tim10-1 synthetic lethality project, single concentration, luminescence, S. cerevisiae; shares compounds with TIM10 inh; S. cerevisiae tim10 strain growth, BacTiter-Glo luminescence, 24 h; inhibition, % at 10 µM; 63% of 4,600 active;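 active = inhibition of yeast growth at or above a set limit in either of two replicates at 10 µM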; note: this counterscreen used the strain with wild-type TIM10
# tim23-1 confirm – tim23-1 mutant yeast growth inhibitors, confirmation, luminescence, single concentration. S. cerevisiae tim23-1 growth, BacTiter-Glo luminescence, 24 h. 83% of 4,400 active. inhibition, % at 20 µM. shares compounds with tim23-1 inh;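 active = inhibition above about 39% in either of two replicate wells at 20 µM, limit read from the data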;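 note: temperature-sensitive tim23-1 mutant grown at 25 °C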
# A number is an active result; n = inactive; x = not tested or not shown.
SMILES,tim10-1 inh,tim23-1 inh,NALP1 inh,NALP3 yeast inh,TIM10 inh,tim10-1 conf,TIM10 conf,tim23-1 confirm
CN1C(=O)/C(=C\C(=O)c2cccs2)c2ccccc21,47.2,83.8,n,n,84.9,69.8,81.0,n
Cc1cccc(/C(N)=N/OC(=O)c2ccc3c(c2)OCO3)c1,75,88,n,n,83,66,n,85
C=CCOc1ccc(CNCC2CCCO2)cc1 (stereo not given),n,n,n,n,n,x,x,x
Cc1ccc(S(=O)(=O)N2CCCCC2)cc1C(=O)NCCCN1CCOCC1,n,n,n,n,n,x,x,x
COc1cc2cc(CCCOC(=O)c3ccco3)oc(=O)c2cc1OC,n,n,x,n,n,x,x,x
N#Cc1c2ccccc2nc2ccccc12,n,n,n,n,n,x,x,x
COc1ccccc1C(=O)Nc1cccc2cccnc12,48,72,n,n,n,42,x,72
O=C(c1ccc2c3n(nc2c1)-c1ccc(Cl)cc1CO3)N1CCOCC1,n,n,n,n,n,x,x,x
C#CCOCCOCCOCCNc1nc(N2CCN(C(=O)CCCCCCCCCCNC(=O)[C@H](CCCCN)n3cc(CCCC(=O)O)nn3)CC2)nc(N2CCN(C(=O)CCCCCCCCCCNC(=O)[C@H](CCCN=C(N)N)n3cc(C[C@@H](C)CC)nn3)CC2)n1,44,52,x,n,n,38,x,53
Cn1cccc1C(=O)OCc1ccc(C(C)(C)C)cc1,n,n,n,n,n,x,x,x
CCCN(C(=O)c1c(CC)noc1C)c1c(N)n(Cc2ccccc2)c(=O)[nH]c1=O,n,n,x,n,n,x,x,x
CC(=O)Nc1ccc(S(=O)(=O)N2CCCC(C(=O)O)C2)cc1 (stereo not given),n,n,n,n,n,x,x,x
Cc1cccc(-c2cc3nc4c(c(NCc5ccco5)n3n2)CCCC4)c1,53.0,53.8,n,n,n,33.7,x,56.5
CCN1CCN(c2cc(N3CCc4ccccc4C3)c(F)cc2[N+](=O)[O-])CC1,41,n,n,n,41,32,n,x
Clc1cccc(/C(Cc2nc3ccccc3[nH]2)=N\Nc2ccccc2)c1,46.0,58.6,n,n,64.7,n,n,n
O=C(COC(=O)CCN1C(=O)/C(=C\C=C\c2ccccc2)SC1=S)Nc1ccc(Br)cc1,49,54,n,n,43,40,51,74
O=C1OCC2=C1C(c1ccc(F)cc1)CC(=O)N2c1ccccc1 (stereo not given),n,n,n,n,n,x,x,x
Oc1ccc2ccccc2c1C1Nc2cccc3cccc(c23)N1,56.7,50.2,n,n,49.6,57.9,43.8,69.3
CC(C)c1ccc(NC(=O)CN2C(=O)COc3ccc(S(=O)(=O)N4CCOCC4)cc32)cc1,n,n,n,n,n,x,x,x
CC(Cc1ccc(Cl)cc1)N1CCC(n2nccc2NC(=O)C2CCCC2)CC1 (stereo not given),n,n,n,n,n,x,x,x
CCCCn1c(-c2cccs2)nc2nc3ccccc3nc21,51,52,n,n,n,36,x,66
Cc1cc(N)n2ncc(-c3cccc(Br)c3)c2n1,45.6,81.5,n,n,51.4,50.2,52.5,40.0
CC1CCCC(NC(=O)COC(=O)c2cc(S(=O)(=O)N3CCOCC3)ccc2F)C1C (stereo not given),n,n,x,n,n,x,x,x
Cc1ccc(C(=O)/C=C/c2ccc3c(c2)OCO3)o1,n,n,n,n,n,x,x,x
N#Cc1sc(NCc2cccc(Cl)c2)nc1Cl,58,69,n,n,44,49,43,57
SMILES,tim10-1 inh,tim23-1 inh,NALP1 inh,NALP3 yeast inh,TIM10 inh,tim10-1 conf,TIM10 conf,tim23-1 confirm
O=C(NC(=S)Nc1cc(Cl)ccc1N1CCOCC1)c1ccccc1[N+](=O)[O-],51,56,n,n,45,50,47,55
CC(=O)c1ccc(NC(=O)C(C)Sc2n[nH]c(-c3cccnc3)n2)cc1 (stereo not given),n,n,n,n,n,x,x,x
COc1ccc(C(=O)Nc2ccc(N3CCN(C(=O)c4ccccc4C)CC3)cc2)cc1,n,n,n,n,n,x,x,x
COc1ccc(C/C(N)=N/OC(=O)COc2ccccc2C)cc1,51,55,n,n,n,39,x,41
Cc1cccc(C(=O)N/N=C/c2cc(Br)c(Br)o2)c1,40.8,60.5,n,n,44.9,n,n,76.4
CC(=O)Nc1ccc(NS(=O)(=O)c2ccc(Cl)s2)cc1,n,n,n,n,n,x,x,x
Cc1cc(C)c2sc(NC(=O)C3CC3)nc2c1,46.6,61.0,n,n,42.3,31.7,34.3,64.8
Cc1ccc(CN2CCSCC2)c(C)c1,n,n,n,n,n,x,x,x
Cc1occc1C(=O)N1CCCC(CO)(Cc2ccc(F)cc2F)C1 (stereo not given),n,n,n,n,n,x,x,x
CCC(C)n1c(/C=C/c2ccccc2)nc2ccccc21 (stereo not given),45,53,n,n,44,35,n,50
Brc1ccc(N=C/C=C/C=C/Nc2ccc(Br)cc2)cc1,n,n,n,n,n,x,x,x
Cc1ccc(-n2nc3c(c2NC(=O)c2cc4ccccc4o2)CS(=O)(=O)C3)cc1,40.1,50.6,n,n,n,n,x,47.5
Cc1ccc(/C=C2/C(=O)ON=C2c2ccccc2)o1,52,74,n,n,n,40,x,76
Cc1cc2c([nH]c3ccccc32)c2c1OC(C)(C)C=C2,63.1,55.7,n,n,n,49.2,x,69.8
COc1cccc(NC(=O)N2CCc3ccccc3C2)c1,n,n,n,n,n,x,x,x
NNC(=O)/C(=N/Nc1ccccc1)S(=O)(=O)c1ccc(Cl)cc1,56,69,n,n,n,49,x,59
COc1ccc(C(=O)O/N=C(/c2ccccc2)c2ccncc2)cc1OC,n,n,n,n,n,x,x,x
O=C(NCCS(=O)(=O)NCc1ccccn1)c1ccccc1,n,n,x,n,n,x,x,x
O=[N+]([O-])c1cnc(Nc2ccc(Cl)cn2)c([N+](=O)[O-])c1,73,73,n,n,50,69,33,81
CCCCNC(=O)c1cn(CC)c2ccc(S(=O)(=O)N3CCCCCC3)cc2c1=O,n,n,n,n,n,x,x,x
CC1CCCCC1NC(=S)Nc1ccc(SC(F)F)cc1 (stereo not given),66,53,n,n,70,65,64,n
CCN1CCN(C(c2cccs2)C(C)NC(=O)C(=O)N2CCCCC2)CC1 (stereo not given),n,n,n,n,n,x,x,x
Cn1cc(-c2ccccc2C(=O)O)c(=O)c2cc(Cl)ccc21,n,n,n,n,n,x,x,x
CC1(C(=O)Nc2nnc(SCc3ccccc3)s2)Cc2ccccc2C(=O)O1 (stereo not given),47,52,n,n,n,50,x,42
O=C1C2C3C=CC(C4CC34)C2C(=O)N1/N=C/c1ccc([N+](=O)[O-])o1 (stereo not given),67,76,n,n,45,55,46,74
N#C/C(=C\c1cccc(O)c1)C(=O)Nc1ccc2c(c1)OCCO2,n,n,n,n,n,x,x,x
